# CYP2C19 act – human CYP2C19 activators, primary screen, biochemical, luminescence; recombinant CYP2C19, luciferin-H EGE luminescence; active compounds read high; 0 = fully inhibited enzyme, 1 = untreated enzyme; activation factor at 5 µM; 96,000 tested, under 10 active; AID 1025, 2008;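 active = activation factor of at least 2 at 5 µM in the primary screen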;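 also: 0 = wells with 2.5 mM tranylcypromine and 1 = vehicle-only wells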
# Cav3 T inh – Cav3.2 calcium influx blockers – cell-based, Fluo-4 calcium fluorescence, FDSS, MLSMR library, primary screen; AID 449739, 2010; 4% of 100,000 active; Cav3.2-expressing cells; active compounds read low; Voltage-dependent T-type calcium channel subunit alpha-1H (Homo sapiens), O95180; B-score at 10 µM;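 active = single-dose well whose peak fluorescence ratio is a statistical outlier from its plate by either plate-standardised score or position-corrected B-score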
# Target sequence (O95180 whole entry, looked up): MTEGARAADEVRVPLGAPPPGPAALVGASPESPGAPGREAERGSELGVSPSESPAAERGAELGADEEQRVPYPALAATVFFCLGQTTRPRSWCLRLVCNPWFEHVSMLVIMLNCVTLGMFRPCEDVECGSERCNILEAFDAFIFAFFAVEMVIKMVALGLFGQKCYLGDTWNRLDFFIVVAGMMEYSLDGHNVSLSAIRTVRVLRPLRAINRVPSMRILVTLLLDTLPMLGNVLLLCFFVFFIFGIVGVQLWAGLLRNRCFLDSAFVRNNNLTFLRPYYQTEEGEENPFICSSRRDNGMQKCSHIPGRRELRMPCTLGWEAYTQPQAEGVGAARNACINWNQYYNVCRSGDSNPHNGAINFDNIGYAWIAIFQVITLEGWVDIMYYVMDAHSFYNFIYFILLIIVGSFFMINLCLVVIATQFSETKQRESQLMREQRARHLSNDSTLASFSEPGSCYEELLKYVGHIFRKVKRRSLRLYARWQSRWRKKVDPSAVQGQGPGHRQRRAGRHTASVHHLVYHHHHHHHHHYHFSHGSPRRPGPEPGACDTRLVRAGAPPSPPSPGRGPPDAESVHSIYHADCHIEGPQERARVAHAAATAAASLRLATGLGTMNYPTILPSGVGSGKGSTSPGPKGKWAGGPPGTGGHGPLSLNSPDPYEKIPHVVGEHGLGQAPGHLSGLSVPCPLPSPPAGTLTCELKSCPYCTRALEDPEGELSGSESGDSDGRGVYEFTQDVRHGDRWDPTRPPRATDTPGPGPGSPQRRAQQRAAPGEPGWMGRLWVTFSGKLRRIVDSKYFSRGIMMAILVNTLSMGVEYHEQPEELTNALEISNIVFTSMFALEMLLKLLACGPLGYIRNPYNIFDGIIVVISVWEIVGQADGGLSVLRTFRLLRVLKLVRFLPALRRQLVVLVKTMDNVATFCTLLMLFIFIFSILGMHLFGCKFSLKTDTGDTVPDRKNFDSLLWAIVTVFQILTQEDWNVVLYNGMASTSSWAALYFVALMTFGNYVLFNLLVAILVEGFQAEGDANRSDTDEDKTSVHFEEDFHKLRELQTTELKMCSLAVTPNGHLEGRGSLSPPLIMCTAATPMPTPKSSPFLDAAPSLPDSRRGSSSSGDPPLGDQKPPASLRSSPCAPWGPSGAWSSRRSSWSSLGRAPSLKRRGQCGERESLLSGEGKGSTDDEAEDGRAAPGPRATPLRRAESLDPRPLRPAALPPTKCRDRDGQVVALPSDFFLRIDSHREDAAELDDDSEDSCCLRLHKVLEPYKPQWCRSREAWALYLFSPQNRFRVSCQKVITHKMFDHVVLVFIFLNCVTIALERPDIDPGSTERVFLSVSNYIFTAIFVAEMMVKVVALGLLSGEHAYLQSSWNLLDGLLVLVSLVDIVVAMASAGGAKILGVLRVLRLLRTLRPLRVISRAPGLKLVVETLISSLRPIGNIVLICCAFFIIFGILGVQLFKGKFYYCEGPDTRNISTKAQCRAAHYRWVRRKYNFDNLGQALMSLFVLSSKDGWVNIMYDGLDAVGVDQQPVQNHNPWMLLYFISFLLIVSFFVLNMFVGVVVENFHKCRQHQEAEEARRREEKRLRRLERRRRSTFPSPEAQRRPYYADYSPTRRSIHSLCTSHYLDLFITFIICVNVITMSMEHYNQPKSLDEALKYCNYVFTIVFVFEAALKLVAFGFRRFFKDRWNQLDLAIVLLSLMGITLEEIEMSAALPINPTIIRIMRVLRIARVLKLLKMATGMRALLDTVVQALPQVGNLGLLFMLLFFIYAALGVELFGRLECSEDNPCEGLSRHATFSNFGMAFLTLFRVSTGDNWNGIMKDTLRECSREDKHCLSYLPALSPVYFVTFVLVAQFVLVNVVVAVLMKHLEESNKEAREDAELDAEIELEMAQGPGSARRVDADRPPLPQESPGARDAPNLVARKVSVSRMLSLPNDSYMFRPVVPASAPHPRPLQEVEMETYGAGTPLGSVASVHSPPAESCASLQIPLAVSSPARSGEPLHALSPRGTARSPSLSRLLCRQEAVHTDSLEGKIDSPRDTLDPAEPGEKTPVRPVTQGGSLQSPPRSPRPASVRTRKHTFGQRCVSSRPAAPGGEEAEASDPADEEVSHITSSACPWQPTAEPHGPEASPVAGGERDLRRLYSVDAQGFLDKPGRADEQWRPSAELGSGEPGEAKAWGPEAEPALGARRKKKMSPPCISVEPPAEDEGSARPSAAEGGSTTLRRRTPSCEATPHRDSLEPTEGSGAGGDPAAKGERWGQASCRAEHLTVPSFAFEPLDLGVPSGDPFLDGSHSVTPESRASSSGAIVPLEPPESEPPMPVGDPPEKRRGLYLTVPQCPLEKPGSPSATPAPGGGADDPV
# CYP2C9 activ – human CYP2C9 activators, primary screen, biochemical, luminescence | 1.4% of 96,000 active | Cytochrome P450 2C9 (Homo sapiens), P11712 | recombinant CYP2C9, luciferin-H conversion; active compounds read high; factor 1 = untreated enzyme, 0 = blocked | activation factor at 5 µM;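 active = activation factor of 2 or more for CYP2C9 at a 5 µM dose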;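 also: 0 = sulfaphenazole-blocked wells and 1 = vehicle-only wells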
# CYP2C9 inh – blockers of cytochrome P450 2C9 activity – biochemical, luminescence, ADME assay, primary screen; CYP2C9 Supersomes, luciferin-H conversion; inhibition, % at 5 µM; 20% of 96,000 active; AID 777, 2007;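 active = blocking of liver enzyme CYP2C9 beyond about 50% at 5 µM, limit read from the data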
# CYP2C19 inhib – blockers of cytochrome P450 2C19 activity – biochemical, luminescence, ADME assay, primary screen; P33261; CYP2C19 Supersomes, luciferin-H EGE luminescence, 30 min; inhibition, % at 5 µM; 21% of 96,000 active;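 active = CYP2C19 inhibition above a set limit at 5 µM in the primary screen, cut at about 50% in these data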;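 also: plate controls were negative control wells for no effect and 2.5 mM tranylcypromine positive control for full effect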
# * marks the source's active call; other numbers are inactive results; · = no result given. Shown are actives, neighbours in structure and some others; about 27% of the full set was active somewhere.
SMILES,CYP2C19 act,Cav3 T inh,CYP2C9 activ,CYP2C9 inh,CYP2C19 inhib
COC(=O)c1cccc(S(=O)(=O)N2CCCCC2)c1,0.4,-0.84,0.9,8,58*
COC(=O)c1cc(Br)c(=O)n(-c2cc(C)on2)c1,0.4,0.24,0.5,50*,59*
COC(=O)c1ccc(C)c(NS(=O)(=O)c2ccc(OC)c(OC)c2)c1,0.2,0.094,0.4,58*,82*
O=C(Nc1ccc2c(c1)oc1ccccc12)N1CCOCC1,0.6,-0.025,0.9,12,36
CCN(CC(=O)Nc1ccc(S(N)(=O)=O)cc1)S(=O)(=O)c1cc(C)ccc1OC,1.1,0.28,0,97*,-5
CCN(CC)c1ccc(-n2c(C)c(C(C)=O)c(C(C)=O)c2C)cc1,0.3,·,0.2,80*,67*
COc1ccc(Cn2c(=O)[nH]c3cc(C(=O)N4CCN(Cc5ccccc5)CC4)ccc3c2=O)cc1,0.4,-7.5*,0.2,75*,64*
O=C(CSc1nnc(Cc2ccccc2)o1)Nc1ccc(Br)cn1,0.7,-0.12,1,-1,33
COc1ccc(OC)c(NC(=O)CC2C(=O)NCCN2C(=O)Nc2cccc(Cl)c2)c1 (stereo not given),0.6,-0.018,0.3,72*,41
Cc1ccc2c(c1)N(Cc1ccncc1)C(=O)C(C)O2 (stereo not given),0.2,-0.023,0.1,89*,81*
CCc1cc([N+](=O)[O-])cc(CC)c1N,0.4,·,1.3,-28,55*
O=C(NCCc1csc(-c2cccnc2)n1)c1ccccc1,0.2,0.15,0.4,65*,82*
COc1cc(C(O)P(=O)(OC(C)C)c2ccc(N(C)C)cc2)cc(OC)c1OC (stereo not given),0.6,0.39,0.8,17,43
Cc1ccc2c(c1)N(CC(=O)c1cccc(Cl)c1)C(=O)C(C)O2 (stereo not given),0.9,0.024,0.8,24,14
COc1cccc(NC(=O)CN(c2ccc(C)cc2)S(=O)(=O)c2c(C)nn(C)c2C)c1,0.3,0.54,0.2,76*,69*
O=S(=O)(NCc1ccccc1)c1ccc(S(=O)(=O)N(Cc2ccccn2)C2CCCC2)cc1,·,-4.1*,·,·,·
Cc1ccc(/C=N/c2sc3c(c2C#N)CCC3)o1,1,-0.1,0.8,23,4
COc1ccc(-n2cnc3c(cnn3CCC#N)c2=N)cc1,0.2,·,0.9,8,77*
CC(Sc1nnc(Cc2cccs2)n1C1CCCCC1)C(=O)N1CCc2ccccc21 (stereo not given),0.2,-6.5*,0.2,76*,78*
Cc1ccc(N(C(=O)C(F)(F)F)C(C(=O)NC2CCCCC2)c2cccs2)cc1 (stereo not given),0.7,-0.28,0.4,55*,31
Cc1ccc(Cn2ccc(NC(=O)c3noc4c3CCc3ccccc3-4)n2)cc1,1.1,1,1.7,-67,-10
CC1(C)Cc2c(sc3c4nnnn4c4nnnn4c23)CO1,0.9,0.8,0.9,7,7
COc1cc(NS(=O)(=O)c2ccc(NS(=O)(=O)c3ccccc3)cc2)nc(OC)n1,1,0.62,0.2,78*,5
CN(C)c1ccc(CNc2ccc3c(c2)ncn3C)cc1,0.3,0.51,1,2,70*
Cc1nc2[nH]c(=O)c3c(n2n1)NC1=C(C(=O)CC(C)(C)C1)C3c1ccc(F)cc1 (stereo not given),1.1,0.51,1,-5,-9
SMILES,CYP2C19 act,Cav3 T inh,CYP2C9 activ,CYP2C9 inh,CYP2C19 inhib
C=CCNCCCCOc1ccc(OCC)cc1,1,0.65,1,4,1
CC(=O)[C@H]1[C@@H]2C(=O)N(c3cccc(Cl)c3)C(=O)[C@@H]2[C@H]2c3ccccc3C=CN21,0.7,-1.9,0.9,10,27
COc1ccc(Br)cc1C(=O)Nc1cccc(C)c1,0.9,0.21,0.7,32,10
Cc1ccc(-c2cc(C(=O)Nc3ccc4c(c3)OCCO4)c3ccccc3n2)cc1,0.8,-0.46,0.2,76*,23
C=CCNC(=O)c1ccc(OC)cc1OC,0.8,1,1.1,-8,15
COc1cccc(C(=O)Nc2ccccc2N2CCCC2)c1,0.3,-0.15,0.7,26,69*
Cc1cc(N2CCOCC2)n2ncc(-c3ccccc3)c2n1,1.2,-1.7,0.6,41,-15
CCc1ccc(-c2cc(C(=O)NN3CCOCC3)c3ccccc3n2)cc1,0.9,0.34,0.5,54*,10
CCOC(=O)N1CCC2(CC1)C(C#N)=C(N)Oc1n[nH]c(C)c12,0.5,·,0.7,33,50*
CN(C)C(=O)Cn1c(SCC(=O)N2CCCc3ccccc32)nc2ccccc21,1,0.3,1,0,3
O=C(Nn1c(O)c(C=C2N=c3ccccc3=N2)sc1=S)c1cccc(Cl)c1,1,0.3,0.9,15,2
CCOc1ccccc1C1C(C(=O)OC)=C(N)OC2=C1C(=O)CCC2 (stereo not given),0.1,-1.7,0.3,70*,93*
O=C(O)C1CCCCC1C(=O)NCCc1ccncc1 (stereo not given),0.5,0.079,0.3,67*,46
C=C(C)COc1ccc(-c2[nH]ncc2Oc2ccccc2OC)c(O)c1,0.4,-1.2,0.2,85*,61*
CCCc1cc(=O)[nH]c(SCC(=O)Nc2ccc(OC(F)F)cc2)n1,0.6,0.37,1,1,36
Cc1cccc(NC(=O)c2ccc(C3SCC(=O)N3CCc3ccccc3)cc2)c1C (stereo not given),0.2,-4.5*,0.1,89*,82*
COc1ccccc1-c1nc(-c2ccc(Br)cc2)no1,1,-1.6,1.2,-16,-1
Cn1c(C(=O)NCc2cccnc2)cc2sc(Cl)cc21,0,-0.11,0.1,89*,97*
COc1ccc(CNC(=O)C(OC(C)=O)c2ccccn2)cc1 (stereo not given),0.9,-0.0074,0.9,8,12
O=S(=O)(Nc1ccc(Cc2ccncc2)cc1)c1ccc(Br)s1,0.3,0.042,0,100*,72*
Cn1nnnc1SCc1nc2ccccc2s1,0.4,-0.23,1.2,-20,64*
COc1ccc(NC(=O)c2cc(C3CC3)on2)c(OC)c1,1,-0.46,2.9*,-189,-3
O=C(O)CC1=C(O)C(=O)N(c2ccccc2)C1c1ccccc1 (stereo not given),0.9,0.66,1.1,-9,8
CCC(C)NC(=O)C1CCC(=O)N(c2ccc3c(c2)OCO3)C1c1ccc(OC)cc1 (stereo not given),0.6,-0.56,0.7,26,39
CN(CC(=O)N1CCCC1)S(=O)(=O)c1cc(Cl)ccc1Cl,0.8,1.8,2.4*,-141,19
Nc1ncc2c(n1)CC(c1ccco1)CC2=O (stereo not given),0.9,-0.092,1,-2,11
Cc1cc(S(=O)(=O)NCCc2ccccc2)c(C)s1,0.7,-3.2,0.5,47,32
COC(C[C@@H](O)C[C@H](O)[C@@H](C)OCc1ccccc1)OC,·,0.38,·,·,·
Cc1nc(SCC(=O)N2c3ccccc3Sc3ccccc32)n[nH]1,0.4,-0.034,0.6,36,60*

# Source: PubChem (several laboratories)
